# Results reported in PubChem BioAssay AID1321 (The Scripps Research Institute Molecular Screening Center, 2008).
# Out of some 220,000 compounds screened, about 2,600 (1.2%) were called active. Shown is part of a subset that was picked to be rich in actives. Values without a mark were called inactive.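 How the source made its calls: active means activation above the mean of all tested compounds plus 3 SD, set per screening run (cut at about 8.8% in these data); inactive means the rest.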
# Molecular target: Wee1-like protein kinase (Homo sapiens) (UniProt P30291)
# Test: compounds stabilizing Wee1-luciferase fusion – cell-based, HeLa, Wee1K328M-luciferase, luminescence, primary screen (AID 1321);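 further: cells exposed to compound for 20 h before luminescence read; 0% = DMSO alone and 100% = MG132 at 30 µM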
# Details: HeLa Luc-Wee1K328M stability, at 5 µM, stronger effect = higher value, 100% = proteasome inhibitor MG132 effect
row,SMILES,reporter increase
1,COc1ccccc1NC(=O)C1=C(C)NC(=O)NC1c1ccc(C)s1 (stereo unspecified),9.03% (active)
2,COc1ccccc1NC(=O)c1ccc(C)s1,-0.54%
3,O=C(NNc1ccccc1Cl)C(O)(c1cccc(C(F)(F)F)c1)c1cccc(C(F)(F)F)c1,16.5% (active)
4,COc1ccccc1N1CCN(C(=O)CSc2ncnc3c2cnn3-c2ccc(C)c(C)c2)CC1,3.89%
5,O=C(COC(=O)c1ccccc1SCC(=O)NC1CCCCC1)NC1CCCCC1,11.2% (active)
6,CCCc1c(C(=O)O)cnn1-c1ccc(Cl)cc1,1.14%
7,CCOC(=O)c1ccc(NC(=O)C2CC(=O)Nc3nc4ccccc4n32)cc1 (stereo unspecified),-0.26%
8,COc1ccc(-c2csc(Nc3ccccn3)n2)cc1,0.98%
9,COc1ccc(-c2ccc(OC(=O)NC3CCS(=O)(=O)C3)cc2)cc1 (stereo unspecified),9.29% (active)
10,CCN(CC)C(=O)CSC(Nc1cccc(F)c1)=C(C#N)C#N,-3.44%
11,COC(=O)c1sc(NC(=S)NC(=O)c2ccc(C)cc2)nc1C,-0.57%
12,O=C(Nc1ccccc1)c1cccnc1Nc1ccccc1,-2.05%
13,Cc1cccc(NC(=O)Nc2ccc3c(c2)OCO3)n1,5.09%
14,Nc1c(-c2ccc(F)cc2)cnc2ncnn12,-2.59%
15,O=C(NCCN1CCOCC1)c1c(F)c(F)c(F)c(F)c1F,-1.64%
16,Cc1[nH]c2ccccc2c1SCC(=O)Nc1nccs1,-4.02%
17,COc1ccc(Nc2cc(Cl)ccc2C(=O)O)cn1,2.84%
18,O=S(=O)(NCc1ccccn1)c1ccc(F)cc1,-3.61%
19,O=C(O)C1CCN1C1CCCCC1 (stereo unspecified),8.91% (active)
20,COC(=O)c1cc2c(N)c(C(=O)c3ccc(Cl)cc3)sc2nc1C(OC)OC,-2.57%
21,O=C(CSc1nnnn1-c1ccc(O)cc1)c1ccc(F)cc1,-3.92%
22,Cc1ccc(NC(=S)N/N=C2/CCCc3c(C)cc(C)cc32)cc1,-2.2%
23,COCCCNC(=O)c1c(F)c(F)c(F)c(F)c1F,9.02% (active)
24,S=c1[nH]nc(-c2cccs2)n1/N=C/c1cccs1,-2.19%

row,SMILES,reporter increase
1,COc1ccc(N2CCN(c3ccc([N+](=O)[O-])nc3)CC2)cc1,2.25%
2,CCc1ccccc1NC(=O)CSc1nnc(CCNC(=O)OC(C)(C)C)o1,5.87%
3,O=C(CSc1nnc2n1CCCN2)c1ccccc1,1.24%
4,Cc1ccc(C(=O)N/N=C\c2cc(Br)c(Br)o2)cn1,1.9%
5,COc1ccccc1N1CCN(CCCCOc2ccc(F)cc2)CC1,1.24%
6,Cc1csc(/N=C/N(C)C)c1C#N,-2.57%
7,COCC1CCCN(Cc2nc(-c3ccc4c(c3)OCO4)no2)C1 (stereo unspecified),9.73% (active)
8,CN(C)S(=O)(=O)c1cccc(-c2nn(-c3ccccc3)cc2/C=C2\SC(=S)N(CC(=O)O)C2=O)c1,-2.5%
9,c1ccc(-n2cccc2)c(N2CCCCC2)c1,3.42%
10,COc1ccc(/C(C)=N/N2CCOCC2)c(O)c1,3.27%
11,Cn1c(NC(=O)c2ccc3c(c2)OCO3)cc(=O)n(C)c1=O,-1.07%
12,Cn1c(SCC(=O)Nc2ccc(Cl)cc2)nc(O)cc1=O,-2.26%
13,CC(C)n1c(=S)[nH]c2cc(C(F)(F)F)ccc21,-2.42%
14,Cc1ccc(S(=O)(=O)c2c(N)n(C)c3nc4ccccc4nc23)cc1,-2.43%
15,COc1ccc(OCC(=O)OCC(=O)Nc2ccc(S(=O)(=O)N3CCCCC3)cc2)cc1,-0.17%
16,CCCC(=O)Nc1ccc2c(c1)nc(CCNC(=O)c1ccco1)n2C,1.75%
17,NC(=O)NC(=O)CSc1nc2cc([N+](=O)[O-])ccc2n1-c1cccc(C(F)(F)F)c1,0.4%
18,C=CCSc1nc(N)cc(=O)[nH]1,0.5%
19,COc1cccc(/C=N\Nc2nncc(-c3ccccc3)n2)c1,0.25%
20,CCOC(=O)c1nnn2c3ccccc3c(=O)n(C)c12,-0.3%
21,Cc1ccc(COc2ccc(/C=N/NC(=O)CN3CCCCC3)cc2)cc1,22.3% (active)
22,C/C(=N/NC(=O)CN1CCN(S(=O)(=O)c2ccc(Br)cc2)CC1)c1ccncc1,0.47%
23,Cc1ccc(NC(=S)NCc2ccccc2Cl)c(C)c1,4.9%
24,CC1=NOC(=O)/C1=C\c1ccccc1,-0.32%

row,SMILES,reporter increase
1,Cc1cc(C)c2c(n1)nn1c(N3CCN(c4cccc(Cl)c4)CC3)cc(C)nc21,14.1% (active)
2,O=C(CN1CCSCC1)N/N=C/c1ccc(Cl)cc1,2.89%
3,Cc1ccc2[nH]c(=O)c(CN3CCCCC3)c(-c3ccccc3)c2c1,11.8% (active)
4,CCOP(=O)(OCC)C(Nc1ccc([N+](=O)[O-])cc1)c1ccc(Cl)cc1 (stereo unspecified),0.66%
5,S=c1[nH]nc(-c2ccncc2)n1/N=C/c1ccccc1Cl,-0.32%
6,O=C(CCCl)Nc1ccc(S(=O)(=O)NCc2ccco2)cc1,4.12%
7,Nc1ccc(C(=O)OCC(=O)NC2CCS(=O)(=O)C2)cc1[N+](=O)[O-] (stereo unspecified),-1.54%
8,COc1ccccc1NC(=O)C1=C(C)Nc2nc3ccccc3n2C1c1cccs1 (stereo unspecified),5.69%
9,CN1CCN(c2ccc(CNS(=O)(=O)c3cccc(F)c3)cc2)CC1,-0.49%
10,Nc1ccccc1SC(C[N+](=O)[O-])c1ccccc1 (stereo unspecified),-0.08%
11,COc1ccc(NC(=S)NC2CCS(=O)(=O)C2)cc1 (stereo unspecified),4.7%
12,Cc1cc(Nc2ccc(N3CCOCC3)cc2)c2cccc(C)c2n1,1.6%
13,O=C1CC2(CC(c3ccc(Cl)cc3)=NO2)C(=O)N1c1ccccc1 (stereo unspecified),0.07%
14,COc1ccc(-c2nn(C)c(=O)c3ccccc23)cc1CNC(=O)C1CCCCC1,0.26%
15,O=C(Nc1ccc(F)cc1)c1cc2c(s1)CCCC2,16.5% (active)
16,CCC1CCc2c(sc(NC(C)=O)c2C#N)C1 (stereo unspecified),1.63%
17,CCOP(=O)(OCC)C(Nc1cccc(C)c1)c1ccc(F)cc1 (stereo unspecified),10.8% (active)
18,O=C(/C=C/Nc1ccc(S(=O)(=O)Nc2cnc3ccccc3n2)cc1)c1cccnc1,-0.5%
19,C#CCNc1ccc(C(=O)OCC)cc1,-0.22%
20,COc1cc(NC(=O)COc2ccccc2Cl)ccc1NC(=O)C(C)C,9.65% (active)
21,O=S(=O)(Cc1noc(-c2ccc(OC(F)(F)F)cc2)n1)c1ccc(F)cc1,4.61%
22,Cc1ccccc1OCC(=O)Nc1ccc(N2CCN(C(=O)C(C)C)CC2)c(Cl)c1,-0.59%
23,C/C(=N\NC(=S)Nc1ccc(C)cc1)c1cc2ccccc2o1,5.15%
24,CC(C)N(C(=O)c1ccc(-c2ccccc2F)cc1)C(C)C,1.6%

row,SMILES,reporter increase
1,FC(F)(F)c1cccc(-c2nc(COc3ccc(Cl)cc3Cl)no2)c1,1.86%
2,CN1C(=O)/C(=C/C=C2\SCCN2C)OC1=S,9.67% (active)
3,COc1cccc(N(CC(=O)Nc2cccc(F)c2)S(C)(=O)=O)c1,8.9% (active)
4,CC(=O)Nc1cccc([N+](=O)[O-])c1,1.71%
5,Cn1c(SCC(=O)c2ccc(F)cc2)nnc1-c1ccccn1,-0.76%
6,O=C(N/N=C\c1cc(Br)c(Br)o1)C1COc2ccccc2O1 (stereo unspecified),3.79%
7,O=C(Nc1ccc2nc3n(c(=O)c2c1)CCCCC3)c1ccccc1Cl,0.41%
8,COc1ccccc1N(C)S(=O)(=O)c1ccc(C(=O)NC2CCCCCC2)cc1,1.14%
9,Cc1ccc(NC(=O)CN2CCc3ccccc3C2)cc1,12.7% (active)
10,CCOc1ccc(/C=N/Nc2nncc(-c3ccccc3)n2)cc1OC,16.9% (active)
11,COc1cccc(N(CC(=O)Nc2cccc(N(C)S(C)(=O)=O)c2)S(C)(=O)=O)c1,-1.32%
12,O=C(Cn1ncc(N2CCCC2)c(Br)c1=O)c1ccc(Cl)cc1,9.08% (active)
13,Cc1nc(-c2nnc(SCC(=O)Nc3cc(C(F)(F)F)cc(C(F)(F)F)c3)n2C)cs1,2.29%
14,COc1cccc(OCCOc2cccc(/C=N/n3cnnc3)c2)c1,10.7% (active)
15,CC(=O)Cn1ncc(N2CCOCC2)c(Br)c1=O,1.92%
16,Cc1ccc(CC2CC(=O)N(c3nc(C)cc(C)n3)C2=O)cc1 (stereo unspecified),-2.45%
17,O=C(NCc1ccccc1)c1ccc(S(=O)(=O)Nc2cccc(C(F)(F)F)c2)cc1,-0.38%
18,CC(=O)N(CCCN(C)C)c1nc2ccc(C)cc2s1,1.87%
19,COc1ccc(NC(=O)CCN2C(=O)/C(=C/c3ccc4c(c3)OCO4)SC2=S)cc1,0.36%
20,COc1ccc(CCNC(=O)C(=O)NCC2CCNCC2)cc1OC,-1.92%
21,COc1ccc(-c2csc(NC3OC(=O)c4ccccc43)n2)cc1 (stereo unspecified),1.6%
22,CCn1c2ccccc2c2cc(NC(=O)Nc3ccc([N+](=O)[O-])cc3C)ccc21,-2.8%
23,CCOC(=O)C1=C(c2ccccc2)NC(=S)NC1c1ccc(Cl)cc1 (stereo unspecified),3.7%
24,Cc1ccc2c(Cl)c(C(=O)Nc3nn[nH]n3)sc2c1,-0.87%
